Test results published in PubChem BioAssay.
For some of these results: Measured potencies and affinities stand elsewhere. Active and inactive are the calls of the source. Unless noted, how the calls were made is not given here. Residues, ends and D or L forms follow the SMILES beside them. *: point of attachment. Boc = CC(C)(C)OC(=O)*

Tests used:
[1] = antimalarial activity against Dd2 strain (AID 2302;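 active means growth inhibition above 50% at the single 2 µM test dose, taken to imply half-maximal potency below 2 µM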;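 further: 0% = DMSO untreated growth and 100% = chloroquine plus artemisinin killed control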); settings: P. falciparum Dd2 in RBCs, LDH growth readout, 72 h; at 2 µM; stronger effect = higher value
[2] = HepG2 cytotoxicity, primary screen, cytotoxicity control for P. falciparum antimalarial project, cell-based, ATP luminescence (AID 2303;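 active means inhibition above 50%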;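 further: 0% = DMSO wells and 100% = digitonin-killed cells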); settings: HepG2 viability, 24-48 h, at 10 µM, stronger effect = higher value
[3] = target: L-lactate dehydrogenase (Plasmodium falciparum (isolate CDC / Honduras)) (UniProt Q27743); test: PfLDH activity inhibition – cell lysate, 3D7 strain, counter-screen for P. falciparum growth inhibition project (AID 2304);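 further: 0% = vehicle and 100% = reference inhibitor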; settings: P. falciparum 3D7 crude extract, LDH APAD/NBT absorbance; at 2 µM; stronger effect = higher value
[4] = inhibition of 3D7 malaria parasite growth – strain 3D7 (AID 2306);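 further: 0% = DMSO wells and 100% = chloroquine plus artemisinin control wells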; settings: P. falciparum 3D7 erythrocytic growth, LDH absorbance, 72 h; at 2 µM; stronger effect = higher value
[5] = target: Calcium-dependent protein kinase 1 (Plasmodium falciparum (isolate 3D7)) (UniProt P62344); test: PfCDPK1 kinase inhibitors, biochemical, TCAMS library (AID 1159585; cut-off not given, nearly all actives have IC50 up to about 0.98 µM;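 further: inhibitors leave more ATP so luminescence rises with inhibition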); settings: recombinant PfCDPK1, Kinase-Glo ATP depletion luminescence
[6] = target: Plasmodium falciparum protein kinase 6 (PK6, PF3D7_1337100) (UniProt Q8IDW1); test: PfPK6 kinase inhibitors, biochemical, TCAMS library (AID 1159586); settings: recombinant PfPK6, Kinase-Glo ATP depletion luminescence
[7] = target: Protein kinase 7 (PK7), Plasmodium falciparum 3D7 (PF3D7_0213400) (UniProt Q7YTF7); test: inhibition of Plasmodium PK7 catalytic activity – biochemical, TCAMS antimalarial set, Kinase-Glo luminescence (AID 1159587); settings: recombinant PfPK7, Kinase-Glo ATP depletion luminescence
[8] = target: Calcium-dependent protein kinase 4 (Plasmodium falciparum (isolate 3D7)) (UniProt Q8IBS5); test: PfCDPK4 kinase inhibitors, biochemical, TCAMS library (AID 1159588; cut-off not given, nearly all actives have IC50 up to about 0.91 µM); settings: recombinant PfCDPK4, Kinase-Glo ATP depletion luminescence
Chain of Calcium-dependent protein kinase 4 (Plasmodium falciparum (isolate 3D7)) (Q8IBS5 whole entry, looked up): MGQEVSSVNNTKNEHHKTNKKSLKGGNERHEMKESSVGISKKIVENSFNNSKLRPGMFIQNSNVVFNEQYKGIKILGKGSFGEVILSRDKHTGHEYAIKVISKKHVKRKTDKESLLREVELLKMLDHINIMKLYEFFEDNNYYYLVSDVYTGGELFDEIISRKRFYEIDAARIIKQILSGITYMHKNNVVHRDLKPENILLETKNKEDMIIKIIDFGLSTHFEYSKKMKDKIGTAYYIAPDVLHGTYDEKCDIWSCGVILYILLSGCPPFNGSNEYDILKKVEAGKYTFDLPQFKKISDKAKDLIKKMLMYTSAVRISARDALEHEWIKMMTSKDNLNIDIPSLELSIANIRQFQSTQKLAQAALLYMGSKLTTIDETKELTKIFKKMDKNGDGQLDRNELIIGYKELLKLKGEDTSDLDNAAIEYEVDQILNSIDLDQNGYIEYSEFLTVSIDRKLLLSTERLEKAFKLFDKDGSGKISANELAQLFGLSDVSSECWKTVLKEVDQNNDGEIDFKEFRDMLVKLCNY

Chain of L-lactate dehydrogenase (Plasmodium falciparum (isolate CDC / Honduras)) (Q27743 whole entry, looked up): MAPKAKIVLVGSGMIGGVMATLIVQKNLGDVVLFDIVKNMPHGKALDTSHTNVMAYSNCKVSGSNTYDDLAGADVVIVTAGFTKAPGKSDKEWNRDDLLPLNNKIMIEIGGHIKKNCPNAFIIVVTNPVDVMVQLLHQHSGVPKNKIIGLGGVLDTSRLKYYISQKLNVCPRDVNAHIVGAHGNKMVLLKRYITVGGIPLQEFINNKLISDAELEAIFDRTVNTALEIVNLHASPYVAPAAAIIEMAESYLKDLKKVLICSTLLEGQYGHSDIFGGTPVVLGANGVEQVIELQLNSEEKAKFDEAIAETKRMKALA
Chain of Protein kinase 7 (PK7), Plasmodium falciparum 3D7 (PF3D7_0213400) (Q7YTF7 1-343): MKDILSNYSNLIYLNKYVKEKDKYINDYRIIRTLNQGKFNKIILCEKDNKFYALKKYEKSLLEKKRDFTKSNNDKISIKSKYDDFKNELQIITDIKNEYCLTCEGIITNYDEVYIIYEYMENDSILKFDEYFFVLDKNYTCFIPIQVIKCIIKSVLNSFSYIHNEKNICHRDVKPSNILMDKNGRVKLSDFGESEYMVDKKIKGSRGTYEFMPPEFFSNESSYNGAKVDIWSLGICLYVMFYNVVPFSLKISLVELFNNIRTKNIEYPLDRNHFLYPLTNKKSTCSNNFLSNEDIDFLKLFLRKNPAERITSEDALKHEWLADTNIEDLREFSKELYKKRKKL
Chain of Plasmodium falciparum protein kinase 6 (PK6, PF3D7_1337100) (Q8IDW1 1-305): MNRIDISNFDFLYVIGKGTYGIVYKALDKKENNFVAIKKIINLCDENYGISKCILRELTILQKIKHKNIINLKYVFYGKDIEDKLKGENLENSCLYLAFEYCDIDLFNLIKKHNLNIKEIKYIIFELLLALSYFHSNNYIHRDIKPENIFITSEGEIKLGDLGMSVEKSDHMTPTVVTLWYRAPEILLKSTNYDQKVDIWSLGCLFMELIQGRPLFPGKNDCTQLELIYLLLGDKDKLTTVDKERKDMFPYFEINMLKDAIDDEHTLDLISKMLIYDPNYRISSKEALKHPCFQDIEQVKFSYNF
Chain of Calcium-dependent protein kinase 1 (Plasmodium falciparum (isolate 3D7)) (P62344 whole entry, looked up): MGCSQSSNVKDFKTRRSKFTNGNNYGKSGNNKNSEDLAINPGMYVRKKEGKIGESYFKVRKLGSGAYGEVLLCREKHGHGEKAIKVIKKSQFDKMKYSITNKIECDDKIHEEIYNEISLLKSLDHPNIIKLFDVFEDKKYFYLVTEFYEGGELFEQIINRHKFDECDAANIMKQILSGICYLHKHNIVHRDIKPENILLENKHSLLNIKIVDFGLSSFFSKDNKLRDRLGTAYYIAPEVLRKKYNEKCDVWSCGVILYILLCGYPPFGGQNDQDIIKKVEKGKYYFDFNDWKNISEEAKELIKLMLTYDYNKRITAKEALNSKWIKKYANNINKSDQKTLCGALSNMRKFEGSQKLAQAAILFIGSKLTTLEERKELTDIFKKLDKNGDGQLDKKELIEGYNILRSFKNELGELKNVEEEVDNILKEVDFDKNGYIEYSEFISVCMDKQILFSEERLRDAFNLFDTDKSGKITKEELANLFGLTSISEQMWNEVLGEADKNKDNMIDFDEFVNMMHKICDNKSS

CCNc1cc(C(=O)N[C@@H](Cc2ccccc2)[C@H](O)CN[C@@H](C)c2ccccc2)cc(N2CCCC2=O)c1
inactive: inhibition [2] 7% | inhibition [3] 8% | outcome [5] | outcome [6] | outcome [7] | outcome [8]
active: growth inhibition [1] 96% | growth inhibition [4] 98%

Cc1ccccc1N1CCN(c2ncc(C(=O)NC3CC3)cc2Cl)CC1
inactive: inhibition [2] 23% | inhibition [3] -2% | outcome [5] | outcome [6] | outcome [7] | outcome [8]
active: growth inhibition [1] 96% | growth inhibition [4] 91%

Cc1nc(-c2ccc(-c3ccc(C(=O)Nc4ccc(C(C)C)c(OCCN(C)C)c4)cc3)c(C)c2)no1
inactive: growth inhibition [1] 45% | inhibition [2] 49% | inhibition [3] -2% | outcome [5] | outcome [6] | outcome [7] | outcome [8]
active: growth inhibition [4] 99%

O=C(Nc1ccc(OC2CCN(Cc3ccccc3)CC2)c(Cl)c1)c1ccco1
inactive: inhibition [2] 8% | inhibition [3] 6% | outcome [5] | outcome [6] | outcome [7] | outcome [8]
active: growth inhibition [1] 96% | growth inhibition [4] 96%

COc1ccc2nccc(N(C)CC3(O)CCN(CCc4ccc5c(c4)OCCO5)CC3)c2n1
active: growth inhibition [1] 96% | growth inhibition [4] 100%
inactive: inhibition [2] 15% | inhibition [3] -3% | outcome [5] | outcome [6] | outcome [7] | outcome [8]

Nc1ncc(-c2ccc3ncccc3c2)c(N)n1
inactive: growth inhibition [1] -1% | inhibition [3] 2% | outcome [5] | outcome [6] | outcome [7] | outcome [8]
active: inhibition [2] 55% | growth inhibition [4] 97%

COC(=O)c1cc(C(=O)CN(Cc2ccccc2)C(C)C)ccc1O
active: growth inhibition [4] 97%
inactive: growth inhibition [1] -1% | inhibition [2] 7% | inhibition [3] -2% | outcome [5] | outcome [6] | outcome [7] | outcome [8]

O=C(NCC1CCN(Cc2cccc(C(F)(F)F)c2)C1)c1cc(-c2cccc(F)c2)cs1 (stereo not drawn)
inactive: growth inhibition [1] 5% | inhibition [2] 19% | inhibition [3] -3% | outcome [5] | outcome [6] | outcome [7] | outcome [8]
active: growth inhibition [4] 87%

CC(C)(C)c1ccc(CN2CCC(CNC(=O)c3cc(-c4ccccc4)nc4ccccc34)CC2)cc1
active: growth inhibition [4] 89%
inactive: growth inhibition [1] 36% | inhibition [2] 33% | inhibition [3] -1% | outcome [5] | outcome [6] | outcome [7] | outcome [8]

CC(C)NCc1ccc(-c2cccc(NC(=O)c3ccc(C#N)cc3)c2)cc1
inactive: growth inhibition [1] 19% | inhibition [2] 8% | inhibition [3] 4% | outcome [5] | outcome [6] | outcome [7] | outcome [8]
active: growth inhibition [4] 100%

COc1cc2nc(SCCCC#N)n(C3CCCCCC3)c(=N)c2cc1OC
inactive: growth inhibition [1] 9% | inhibition [2] 0% | inhibition [3] 0% | outcome [5] | outcome [6] | outcome [7] | outcome [8]
active: growth inhibition [4] 89%

O=C(NC(=O)c1ccccc1O)c1ccccc1O
inactive: inhibition [2] -5% | inhibition [3] -2% | outcome [5] | outcome [6] | outcome [7] | outcome [8]
active: growth inhibition [1] 79% | growth inhibition [4] 97%

O=C(Nc1ccc(N2CCN(Cc3ccccc3Cl)CC2)cc1)c1ccc([N+](=O)[O-])o1
inactive: inhibition [3] -4% | outcome [5] | outcome [6] | outcome [7] | outcome [8]
active: growth inhibition [1] 67% | inhibition [2] 100% | growth inhibition [4] 91%

N#CC1(CCCNCCc2ccc(O)cc2)CCCc2c(O)cccc21 (stereo not drawn)
active: growth inhibition [4] 95%
inactive: growth inhibition [1] 3% | inhibition [2] -2% | inhibition [3] -5% | outcome [5] | outcome [6] | outcome [7] | outcome [8]

O=C(NC(=Cc1cccc([N+](=O)[O-])c1)c1nc2ccccc2[nH]1)c1cccc(Br)c1
active: growth inhibition [1] 88% | growth inhibition [4] 85%
inactive: inhibition [2] -1% | inhibition [3] 0% | outcome [5] | outcome [6] | outcome [7] | outcome [8]

O=c1ccc(CNc2nc(NCCc3ccccc3)nc3ccc(Cl)cc23)c[nH]1
inactive: growth inhibition [1] 16% | inhibition [2] 9% | inhibition [3] 2% | outcome [5] | outcome [6] | outcome [7] | outcome [8]
active: growth inhibition [4] 99%

COc1ccc(CNC(=O)c2cnc3c(O)cccc3c2Nc2cccc(NC(=O)c3ccc(Cl)c([N+](=O)[O-])c3)c2)cc1
inactive: growth inhibition [1] 21% | inhibition [2] 48% | inhibition [3] 1% | outcome [5] | outcome [6] | outcome [7] | outcome [8]
active: growth inhibition [4] 86%

CCC(C)(C)n1c(C)cc2c3c(N)nc(N)nc3ccc21
active: growth inhibition [1] 85% | inhibition [2] 69% | growth inhibition [4] 97%
inactive: inhibition [3] 1% | outcome [5] | outcome [6] | outcome [7] | outcome [8]

CCN1CCC(N(Cc2ccc(-c3ccc(C(F)(F)F)cc3)cc2)C(=O)Cn2nc(C)c(=O)cc2SCc2ccc(F)cc2)CC1
active: growth inhibition [1] 94% | inhibition [2] 77% | growth inhibition [4] 94%
inactive: inhibition [3] -1% | outcome [5] | outcome [6] | outcome [7] | outcome [8]

COC(=O)CC[C@H](NC(=O)[C@H](C)NC(=O)OC(C)(C)C)C(=O)OC (Boc-Ala-Glu(OMe)-OMe)
active: growth inhibition [4] 95%
inactive: growth inhibition [1] 0% | inhibition [2] 12% | inhibition [3] -2% | outcome [5] | outcome [6] | outcome [7] | outcome [8]

COc1cccc(-c2csc(C(=O)NCC3CCN(Cc4ccc(C(C)(C)C)cc4)C3)c2)c1 (stereo not drawn)
active: growth inhibition [4] 95%
inactive: growth inhibition [1] 10% | inhibition [2] 30% | inhibition [3] -2% | outcome [5] | outcome [6] | outcome [7] | outcome [8]

CSc1cccc(Nc2nc3ccc(S(=O)(=O)NCC(C)C)cc3n2C(C)C(C)C)c1 (stereo not drawn)
active: growth inhibition [1] 91% | growth inhibition [4] 93%
inactive: inhibition [2] 3% | inhibition [3] -2% | outcome [5] | outcome [6] | outcome [7] | outcome [8]

COc1ccc(NC(=O)CCNc2cc(C)nc(NCCc3ccc(F)cc3)n2)cc1
active: growth inhibition [4] 98%
inactive: growth inhibition [1] 3% | inhibition [2] 27% | inhibition [3] 1% | outcome [5] | outcome [6] | outcome [7] | outcome [8]

O=C(CC(=O)C(F)(F)F)c1ccc2c(c1)OCO2
inactive: growth inhibition [1] 0% | inhibition [2] 44% | inhibition [3] 0% | outcome [5] | outcome [6] | outcome [7] | outcome [8]
active: growth inhibition [4] 96%

COc1cccc(NC(=O)NC2CCN(c3ccnc(Nc4ccc(F)cc4)n3)C2)c1 (stereo not drawn)
inactive: inhibition [2] 9% | inhibition [3] -2% | outcome [5] | outcome [6] | outcome [7] | outcome [8]
active: growth inhibition [1] 71% | growth inhibition [4] 100%

CCc1nc2nc(C)cc(Nc3ccc4c(c3)OCCO4)n2n1
active: growth inhibition [1] 55% | growth inhibition [4] 88%
inactive: inhibition [2] 8% | inhibition [3] -1% | outcome [5] | outcome [6] | outcome [7] | outcome [8]

O=C(Nc1cccc(Cl)c1Cl)N1CCc2cc3nccc(N4CCN5CCC[C@H]5C4)c3cc21
active: growth inhibition [1] 100% | growth inhibition [4] 98%
inactive: inhibition [2] 9% | inhibition [3] -1% | outcome [5] | outcome [6] | outcome [7] | outcome [8]

Fc1ccc(-c2csc3ncnc(Cl)c23)cc1
active: growth inhibition [1] 95% | growth inhibition [4] 94%
inactive: inhibition [2] 3% | inhibition [3] -1% | outcome [5] | outcome [6] | outcome [7] | outcome [8]

Cc1cccc2[nH]c(-c3ccc(-c4cccc(CNCc5cccc(N)c5)c4)cc3)nc12
inactive: inhibition [2] 0% | inhibition [3] -4% | outcome [5] | outcome [6] | outcome [7] | outcome [8]
active: growth inhibition [1] 87% | growth inhibition [4] 101%

CC(CON1C(N)=NC(N)=NC1(C)C)c1ccc(Cl)cc1Cl (stereo not drawn)
inactive: inhibition [3] 0% | outcome [5] | outcome [6] | outcome [7] | outcome [8]
active: growth inhibition [1] 95% | inhibition [2] 64% | growth inhibition [4] 97%

N=C(N)c1cccc(OCCCOc2cccc(NC(=O)Nc3ccc([N+](=O)[O-])cc3)c2)c1
inactive: growth inhibition [1] 22% | inhibition [2] 16% | inhibition [3] 3% | outcome [5] | outcome [6] | outcome [7] | outcome [8]
active: growth inhibition [4] 98%

CCCCCN1CCC(NC(=O)c2ccc(C(=O)Nc3ccc(C(C)C)cc3)cc2)CC1
inactive: growth inhibition [1] 9% | inhibition [2] 41% | inhibition [3] -4% | outcome [5] | outcome [6] | outcome [7] | outcome [8]
active: growth inhibition [4] 98%

Cc1cc(N)c2cc(NC(=O)/C=C/c3ccccc3)ccc2n1
active: growth inhibition [1] 68% | growth inhibition [4] 102%
inactive: inhibition [2] 20% | inhibition [3] 0% | outcome [5] | outcome [6] | outcome [7] | outcome [8]

FC(F)(F)c1ccc2c(C=Cc3ccncc3)c[nH]c2c1
active: growth inhibition [1] 76% | growth inhibition [4] 98%
inactive: inhibition [2] -12% | inhibition [3] -2% | outcome [5] | outcome [6] | outcome [7] | outcome [8]

COc1ccc(CSC2CCCCC23NC(=S)NC3=S)cc1 (stereo not drawn)
active: growth inhibition [4] 97%
inactive: growth inhibition [1] -3% | inhibition [2] -5% | inhibition [3] -1% | outcome [5] | outcome [6] | outcome [7] | outcome [8]

O=C(Nc1ccc(F)cc1)N1CCCN(c2ccnc3cc(Cl)ccc23)CC1
active: growth inhibition [4] 97%
inactive: growth inhibition [1] 16% | inhibition [2] 7% | inhibition [3] -1% | outcome [5] | outcome [6] | outcome [7] | outcome [8]

CCOc1c(Cl)cc(Cl)cc1CNCCCNc1nc2ccccc2[nH]1
inactive: growth inhibition [1] 1% | inhibition [2] 18% | inhibition [3] -7% | outcome [5] | outcome [6] | outcome [7] | outcome [8]
active: growth inhibition [4] 94%

Cc1cc(NCCc2ccccc2)nc(/N=C(\N)Nc2ccccc2Cl)n1
active: growth inhibition [4] 100%
inactive: growth inhibition [1] 7% | inhibition [2] 20% | inhibition [3] -8% | outcome [5] | outcome [6] | outcome [7] | outcome [8]

COc1cc2c(cc1OC)CN(CCc1ccc(NC(=O)c3cc4cc(OC(F)(F)F)ccc4[nH]3)cc1)CC2
active: growth inhibition [4] 99%
inactive: growth inhibition [1] 20% | inhibition [2] 36% | inhibition [3] -3% | outcome [5] | outcome [6] | outcome [7] | outcome [8]

CCCCC(=O)Nc1nonc1-c1ccc(OCC)c(OCC)c1
inactive: inhibition [2] 9% | inhibition [3] -1% | outcome [5] | outcome [6] | outcome [7] | outcome [8]
active: growth inhibition [1] 95% | growth inhibition [4] 101%

COc1ccc(-n2nc(C)c3c2NC(=O)CC3c2ccccc2OCc2ccccc2F)cc1 (stereo not drawn)
inactive: inhibition [2] 38% | inhibition [3] 4% | outcome [5] | outcome [6] | outcome [7] | outcome [8]
active: growth inhibition [1] 70% | growth inhibition [4] 93%
